Values without a mark were called inactive. For some of these results: Measured potencies and affinities stand elsewhere. Active and inactive are the calls of the source. Unless noted, the rule behind the calls is not given here.
Assays:
[1] = antimalarial activity against Dd2 strain (AID 2302;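 active = growth inhibition above 50% at the single 2 µM test dose, taken to imply half-maximal potency below 2 µM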;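 note: 0% = DMSO untreated growth and 100% = chloroquine plus artemisinin killed control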); settings: P. falciparum Dd2 in RBCs, LDH growth readout, 72 h; at 2 µM; stronger effect = higher value
[2] = HepG2 cytotoxicity, primary screen, cytotoxicity control for P. falciparum antimalarial project, cell-based, ATP luminescence (AID 2303;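 active = inhibition above 50%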;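 note: 0% = DMSO wells and 100% = digitonin-killed cells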); settings: HepG2 viability, 24-48 h, at 10 µM, stronger effect = higher value
[3] = biological target: L-lactate dehydrogenase (Plasmodium falciparum (isolate CDC / Honduras)) (UniProt Q27743); test: PfLDH activity inhibition – cell lysate, 3D7 strain, counter-screen for P. falciparum growth inhibition project (AID 2304);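 note: 0% = vehicle and 100% = reference inhibitor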; settings: P. falciparum 3D7 crude extract, LDH APAD/NBT absorbance; at 2 µM; stronger effect = higher value
[4] = inhibition of 3D7 malaria parasite growth – strain 3D7 (AID 2306);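 note: 0% = DMSO wells and 100% = chloroquine plus artemisinin control wells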; settings: P. falciparum 3D7 erythrocytic growth, LDH absorbance, 72 h; at 2 µM; stronger effect = higher value
[5] = biological target: Calcium-dependent protein kinase 1 (Plasmodium falciparum (isolate 3D7)) (UniProt P62344); test: PfCDPK1 kinase inhibitors, biochemical, TCAMS library (AID 1159585; cut-off not given, nearly all actives have IC50 up to about 0.98 µM;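 note: inhibitors leave more ATP so luminescence rises with inhibition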); settings: recombinant PfCDPK1, Kinase-Glo ATP depletion luminescence
[6] = biological target: Plasmodium falciparum protein kinase 6 (PK6, PF3D7_1337100) (UniProt Q8IDW1); test: PfPK6 kinase inhibitors, biochemical, TCAMS library (AID 1159586); settings: recombinant PfPK6, Kinase-Glo ATP depletion luminescence
[7] = biological target: Protein kinase 7 (PK7), Plasmodium falciparum 3D7 (PF3D7_0213400) (UniProt Q7YTF7); test: inhibition of Plasmodium PK7 catalytic activity – biochemical, TCAMS antimalarial set, Kinase-Glo luminescence (AID 1159587); settings: recombinant PfPK7, Kinase-Glo ATP depletion luminescence
[8] = biological target: Calcium-dependent protein kinase 4 (Plasmodium falciparum (isolate 3D7)) (UniProt Q8IBS5); test: PfCDPK4 kinase inhibitors, biochemical, TCAMS library (AID 1159588; cut-off not given, nearly all actives have IC50 up to about 0.91 µM); settings: recombinant PfCDPK4, Kinase-Glo ATP depletion luminescence
Calcium-dependent protein kinase 4 (Plasmodium falciparum (isolate 3D7)), sequence (Q8IBS5 whole entry, looked up): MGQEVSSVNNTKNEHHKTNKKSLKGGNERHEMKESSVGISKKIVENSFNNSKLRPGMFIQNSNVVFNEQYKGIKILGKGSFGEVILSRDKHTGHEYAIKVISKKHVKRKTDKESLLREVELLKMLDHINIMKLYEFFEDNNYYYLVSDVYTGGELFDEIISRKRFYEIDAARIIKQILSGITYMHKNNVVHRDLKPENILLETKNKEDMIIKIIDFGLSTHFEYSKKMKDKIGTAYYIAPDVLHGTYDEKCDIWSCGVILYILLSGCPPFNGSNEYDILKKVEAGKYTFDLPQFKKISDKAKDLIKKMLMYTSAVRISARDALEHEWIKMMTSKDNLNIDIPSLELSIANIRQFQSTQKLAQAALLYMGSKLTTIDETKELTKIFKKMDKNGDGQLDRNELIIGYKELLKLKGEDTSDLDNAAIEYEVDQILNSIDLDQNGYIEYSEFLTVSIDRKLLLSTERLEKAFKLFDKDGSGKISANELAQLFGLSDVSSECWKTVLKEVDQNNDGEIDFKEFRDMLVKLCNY

Protein kinase 7 (PK7), Plasmodium falciparum 3D7 (PF3D7_0213400), sequence (Q7YTF7 1-343): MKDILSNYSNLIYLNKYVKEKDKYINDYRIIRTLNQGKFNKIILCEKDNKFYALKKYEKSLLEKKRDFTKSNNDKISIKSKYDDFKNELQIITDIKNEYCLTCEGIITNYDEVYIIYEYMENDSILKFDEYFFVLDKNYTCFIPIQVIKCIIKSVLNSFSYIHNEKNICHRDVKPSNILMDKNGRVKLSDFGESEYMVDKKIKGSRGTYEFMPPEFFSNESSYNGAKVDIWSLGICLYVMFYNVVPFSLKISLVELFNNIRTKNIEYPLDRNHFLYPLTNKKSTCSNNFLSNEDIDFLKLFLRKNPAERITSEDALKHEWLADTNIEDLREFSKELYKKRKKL
Plasmodium falciparum protein kinase 6 (PK6, PF3D7_1337100), sequence (Q8IDW1 1-305): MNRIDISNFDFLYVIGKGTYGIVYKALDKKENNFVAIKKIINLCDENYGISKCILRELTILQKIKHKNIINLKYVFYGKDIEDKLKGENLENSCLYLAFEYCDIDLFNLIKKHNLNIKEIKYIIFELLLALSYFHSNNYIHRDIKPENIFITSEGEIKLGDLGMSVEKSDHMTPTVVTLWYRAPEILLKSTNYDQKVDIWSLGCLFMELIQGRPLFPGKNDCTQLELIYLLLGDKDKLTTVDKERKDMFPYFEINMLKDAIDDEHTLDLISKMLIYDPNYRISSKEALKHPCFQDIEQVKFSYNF
Calcium-dependent protein kinase 1 (Plasmodium falciparum (isolate 3D7)), sequence (P62344 whole entry, looked up): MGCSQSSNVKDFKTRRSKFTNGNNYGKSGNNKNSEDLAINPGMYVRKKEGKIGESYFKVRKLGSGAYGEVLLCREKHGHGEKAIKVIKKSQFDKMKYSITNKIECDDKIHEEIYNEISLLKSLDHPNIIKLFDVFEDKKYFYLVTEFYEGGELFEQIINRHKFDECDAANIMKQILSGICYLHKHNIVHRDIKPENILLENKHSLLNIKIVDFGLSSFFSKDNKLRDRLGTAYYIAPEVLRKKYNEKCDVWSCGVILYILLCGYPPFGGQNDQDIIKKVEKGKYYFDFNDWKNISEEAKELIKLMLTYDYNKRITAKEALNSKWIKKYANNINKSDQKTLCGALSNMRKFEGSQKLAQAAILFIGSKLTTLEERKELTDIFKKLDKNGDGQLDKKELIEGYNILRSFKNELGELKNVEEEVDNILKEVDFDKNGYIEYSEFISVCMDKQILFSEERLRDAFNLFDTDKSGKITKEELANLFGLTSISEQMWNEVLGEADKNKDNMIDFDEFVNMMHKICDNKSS
L-lactate dehydrogenase (Plasmodium falciparum (isolate CDC / Honduras)), sequence (Q27743 whole entry, looked up): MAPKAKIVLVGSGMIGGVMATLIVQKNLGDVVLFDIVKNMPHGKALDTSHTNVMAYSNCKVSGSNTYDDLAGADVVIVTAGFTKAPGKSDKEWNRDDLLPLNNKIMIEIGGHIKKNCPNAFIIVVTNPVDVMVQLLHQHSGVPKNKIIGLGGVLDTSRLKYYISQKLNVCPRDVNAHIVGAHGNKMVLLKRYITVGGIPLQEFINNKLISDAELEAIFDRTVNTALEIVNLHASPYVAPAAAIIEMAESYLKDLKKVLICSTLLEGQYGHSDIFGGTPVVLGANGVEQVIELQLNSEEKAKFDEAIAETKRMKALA

SMILES	growth inhibition [1]	inhibition [2]	inhibition [3]	growth inhibition [4]	outcome [5]	outcome [6]	outcome [7]	outcome [8]
O=C(NC1CCCCN(Cc2ccccc2O)C1)c1cc(F)cc(F)c1 (stereo not drawn)	52% (active)	7%	0%	89% (active)	inactive	inactive	inactive	inactive
Cc1cc(N[C@@H](Cc2ccccc2)C(=O)Nc2ccccc2)nc(NCCc2ccc(F)cc2)n1	81% (active)	26%	0%	96% (active)	inactive	inactive	inactive	inactive
O=C(Nc1ccc(N2CCN(c3ncccc3C(F)(F)F)CC2)nc1)c1cccs1	40%	7%	-7%	83% (active)	inactive	inactive	inactive	inactive
CN1CCCC(CN2CCN(Cc3ccc(-c4ccc(-c5nc6ccc(F)cc6[nH]5)s4)cc3)CC2)C1 (stereo not drawn)	100% (active)	73% (active)	-2%	101% (active)	inactive	inactive	inactive	inactive
Nc1nc(Nc2cccc(Cl)c2)ncc1C(=O)NCc1ccncc1	29%	3%	-5%	98% (active)	inactive	inactive	inactive	inactive
Cc1nnsc1C(=O)Nc1ccc(-c2cccc(-c3nc4ccc(F)cc4[nH]3)c2)cc1	27%	44%	2%	96% (active)	inactive	inactive	inactive	inactive
Cc1cc(Nc2cccc(Cl)c2)nc2ccc(NC(=O)c3ccc(=O)[nH]c3)cc12	23%	12%	4%	100% (active)	inactive	inactive	inactive	inactive
Cc1ccc(C2(C)CC(C)(C)N(C(=O)COc3ccc4ccccc4c3)c3ccccc32)cc1 (stereo not drawn)	98% (active)	0%	-2%	100% (active)	inactive	inactive	inactive	inactive
CC(C)CCN1CCC(Oc2ccc(NC(=O)c3ccc(F)cc3)cc2Cl)CC1	88% (active)	33%	4%	98% (active)	inactive	inactive	inactive	inactive
Cc1cc(NC(=O)c2ccc(-c3ccccc3)cc2)no1	57% (active)	5%	0%	83% (active)	inactive	inactive	inactive	inactive
Oc1ccc2ccccc2c1CNCCC1CCCCC1	99% (active)	16%	5%	99% (active)	inactive	inactive	inactive	inactive
Cc1cc(N)nc2ccc(-c3ccc(CN)cc3)cc12	93% (active)	4%	-3%	100% (active)	inactive	inactive	inactive	inactive
N#CCOc1c(C2CCN(CCCCNC(=O)c3ccc(-c4ccc(C(F)(F)F)cc4)cc3)CC2)ccc2c1CCCC2	48%	59% (active)	4%	97% (active)	inactive	inactive	inactive	inactive
CC(O)C1CCCCN1C(=O)c1ccc(-c2cccc(-c3nc4ccc(F)cc4[nH]3)c2)cc1 (stereo not drawn)	97% (active)	30%	-6%	100% (active)	inactive	inactive	inactive	inactive
Cc1cc(NN=Cc2ccc(F)cc2)c2cc(F)ccc2n1	61% (active)	6%	-4%	101% (active)	inactive	inactive	inactive	inactive
CC(C)CNCc1cccc(-c2ccc(CN(CCCN3CCN(C)CC3)C(=O)CCC3CCCC3)cc2)c1	89% (active)	82% (active)	0%	98% (active)	inactive	inactive	inactive	inactive
COc1ccc2nccc([C@@H](O)CN3CCC(NC(=O)C(c4ccsc4)N4CCN(c5ccccc5)CC4)CC3)c2c1 (stereo partly drawn)	17%	24%	-8%	95% (active)	inactive	inactive	inactive	inactive
CN1CCCN(Cc2ccc(-c3cccc(NC(=O)c4ccc(C#N)cc4)c3)cc2)CC1	26%	29%	-5%	100% (active)	inactive	inactive	inactive	inactive
O=C(/C=C/c1cc(C(F)(F)F)ccc1F)NCCCCCN1CCC(c2c[nH]c3ccccc23)CC1	4%	39%	-1%	88% (active)	inactive	inactive	inactive	inactive
OCC1CCN(Cc2cccc(-c3ccc(-c4nc5ccc(C(F)(F)F)cc5[nH]4)cc3)c2)CC1	95% (active)	25%	-3%	101% (active)	inactive	inactive	inactive	inactive
O=C(Nc1cccc(-c2nn3ccccc3c2-c2ccnc(Nc3cccc(N4CCCC4=O)c3)n2)c1)c1cc(F)ccc1F	51% (active)	59% (active)	3%	99% (active)	inactive	inactive	inactive	inactive

SMILES	growth inhibition [1]	inhibition [2]	inhibition [3]	growth inhibition [4]	outcome [5]	outcome [6]	outcome [7]	outcome [8]
Clc1ccccc1CN1CCC(NCc2cccc(-n3ccnc3)c2)CC1	43%	6%	-3%	101% (active)	inactive	inactive	inactive	inactive
O=C(NCCCCCN1CCC(c2c[nH]c3ccccc23)CC1)Nc1ccc(Cl)cc1Cl	15%	71% (active)	-2%	99% (active)	inactive	inactive	inactive	inactive
COc1ccc(CCNC(=O)c2cc3c(=O)n4cccc(C)c4nc3n(C)c2=N)cc1	99% (active)	22%	4%	99% (active)	inactive	inactive	inactive	inactive
COc1cc(Cc2cnc(N)nc2N)cc(OC(C)C)c1OC	15%	10%	0%	91% (active)	inactive	inactive	inactive	inactive
COc1ccc(C2CC(c3cccs3)=NN2C(=O)c2ccco2)cc1OC (stereo not drawn)	97% (active)	-3%	4%	101% (active)	inactive	inactive	inactive	inactive
Cc1ccc(C)c(Sc2ccc(NC(=O)CN3CCN(C(=O)c4ccco4)CC3)cc2)c1	93% (active)	28%	1%	96% (active)	inactive	inactive	inactive	inactive
O=C(Nc1cccc(CN2CCCN(Cc3cccc(Cl)c3)CC2)c1)c1ccc(-c2ccccc2)cc1	14%	44%	1%	86% (active)	inactive	inactive	inactive	inactive
CC=Cc1cc(Cc2cnc(N)nc2N)cc(CCC)c1OC	1%	16%	5%	97% (active)	inactive	inactive	inactive	inactive
CCOC(=O)C(C(C)=O)C(c1ccccc1)C(C(C)=O)C(=O)OCC (stereo not drawn)	14%	6%	2%	95% (active)	inactive	inactive	inactive	inactive
O=S(=O)(c1cc2ccccc2s1)N(CCC(O)(C(F)(F)F)C(F)(F)F)Cc1cccc(O)c1	99% (active)	-1%	0%	100% (active)	inactive	inactive	inactive	inactive
Cc1ccccc1Cn1c(CN2CCC(C(=O)NC3CC3)CC2)cc2ccccc21	96% (active)	7%	-2%	97% (active)	inactive	inactive	inactive	inactive
CC(Cc1ccc(OCC(=O)NCC2CCN(CCc3cccc(Cl)c3)CC2)cc1)NCCc1cccc(Cl)c1 (stereo not drawn)	85% (active)	100% (active)	-8%	96% (active)	inactive	inactive	inactive	inactive
COc1cc(OC)c2c(C)cc(NCCCn3ccnc3)nc2c1	22%	6%	-2%	102% (active)	inactive	inactive	inactive	inactive
CCC(=O)Nc1ccc(Nc2nc(C)cc(N3CCCC3)n2)cc1	2%	34%	-2%	91% (active)	inactive	inactive	inactive	inactive
O=C(Nc1ccon1)c1cc(-c2cccnc2)nc2ccc(Cl)cc12	76% (active)	-4%	6%	98% (active)	inactive	inactive	inactive	inactive
CC(C)CCNCc1ccc(OCc2cccc(COc3ccc(CNCCC(C)C)cc3I)c2)c(I)c1	49%	99% (active)	2%	91% (active)	inactive	inactive	inactive	inactive
COc1cc(C(=O)Nc2ccc3nc(N4CCN(C)CC4)cc(C)c3c2)cc(OC)c1OC	79% (active)	18%	-6%	102% (active)	inactive	inactive	inactive	inactive
COc1cc(NC(=O)c2cccs2)c(C(=O)NCc2ccc(C)cc2)cc1OC	88% (active)	3%	-2%	93% (active)	inactive	inactive	inactive	inactive
COc1ccc2nccc(CCN3C[C@H](CNCc4ccc5c(n4)NC(=O)CS5)[C@H](O)C3)c2n1	26%	4%	-2%	86% (active)	inactive	inactive	inactive	inactive
COc1ccc(CNC2CCN(C)CC2)cc1-c1ccc(S(=O)(=O)NCCc2ccccn2)c(C)c1	91% (active)	7%	-2%	96% (active)	inactive	inactive	inactive	inactive
